From PubChem BioAssay come the findings set out here.

Assay [1] addresses 6-phosphogluconate dehydrogenase, decarboxylating (Homo sapiens) (UniProt P52209). The assay is described as follows: inhibition of human phosphogluconate dehydrogenase – biochemical, recombinant enzyme, NADPH absorbance, primary screen (AID 1159550). Particulars: recombinant 6PGD, NADPH absorbance 341 nm; at 10 µM; stronger effect = higher value.
Assay [2] is described as follows: viability loss with induced miR-34 in A549 – imaging, A549 dox-inducible miR-34, nuclei and caspase counts, primary screen (AID 1347080;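 active = compounds whose cell count with miR-34 switched on is under 0.7 times the count with it off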). As to conditions: A549 miR-34 inducible, Hoechst nuclei count, 48 h.

Counter-ions that a name gives are not always drawn. Active and inactive are the calls of the source.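 The calls were made as follows, unless noted: active = at least 20% inhibition of 6-phosphogluconate dehydrogenase activity; inactive = the rest.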 Where a SMILES comes first, the peptide text is derived from it. The star is where a group is joined. Tfa = O=C(C(F)(F)F)*

6-phosphogluconate dehydrogenase, decarboxylating (Homo sapiens), sequence (P52209 whole entry, looked up): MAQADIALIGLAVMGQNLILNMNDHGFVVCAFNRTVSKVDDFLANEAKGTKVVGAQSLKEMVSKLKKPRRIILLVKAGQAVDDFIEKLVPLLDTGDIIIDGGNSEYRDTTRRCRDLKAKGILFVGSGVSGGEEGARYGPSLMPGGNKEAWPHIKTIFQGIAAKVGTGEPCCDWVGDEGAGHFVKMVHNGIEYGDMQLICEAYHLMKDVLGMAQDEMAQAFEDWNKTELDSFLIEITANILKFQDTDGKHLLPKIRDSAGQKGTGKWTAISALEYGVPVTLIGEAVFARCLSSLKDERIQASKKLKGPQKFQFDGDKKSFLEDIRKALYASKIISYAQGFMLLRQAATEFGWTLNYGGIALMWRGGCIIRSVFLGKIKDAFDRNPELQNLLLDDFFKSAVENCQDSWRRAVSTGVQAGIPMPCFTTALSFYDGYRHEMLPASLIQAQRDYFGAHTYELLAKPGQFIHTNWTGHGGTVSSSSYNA

As to `C[C@@H]1[C@H]2[C@H](O[C@@H]3O[C@H](CO)[C@@H](O)[C@H](O)[C@H]3O)OC=C(C(=O)O)[C@H]2C[C@@H]1O`, the inhibition in assay [1] is 16.7% (inactive).
Turning to `O=C(O)CCn1c2c(c3ccccc31)C[C@H](NS(=O)(=O)c1ccc(F)cc1)CC2`, the fold change is 0.961 (inactive) in assay [2] (stronger effect = lower value, cell number ratio, induced over uninduced) and 0.911 in assay [2] (measured here: relative caspase fold change +Dox/-Dox). Besides, the cell count in assay [2] (measured here: total cells with miR-34 induction, stronger effect = lower value) was found to be 5630; in assay [2] (measured here: total cells without miR-34 induction), 5850.
As for `C=C1C(C2(C)C(OC(C)=O)CC(=O)OC(C)(COC(C)=O)C2CC(=O)OC)C(OC=O)C(OC(=O)C(O)C(C)CC)C2(C)C(c3ccoc3)CC(=O)C12O` (stereo not given), in assay [1], the inhibition is 7.27% (inactive).
For `COc1cc2c(cc1O)[C@@H](Cc1ccc(O)cc1)N(C)CC2`, in assay [1], the inhibition was 0.499% (inactive).
On the same count and under the same terms, under `CC1=C2C(=COC(C)C2C)C(=O)C(C(=O)O)=C1O` (stereo not given) stands 10.6% (inactive); under `CC1(C)CCC2(C(=O)O)CCC3(C)C(=CCC4C5(C)CCC(O)C(C)(C)C5CCC43C)C2C1` (stereo not given), 0.817% (inactive); under `C[C@]12CC[C@@H]3c4ccc(OC(=O)CCC(=O)O)cc4CC[C@H]3[C@@H]1CCC2=O`, 5.64% (inactive).
The same measure, in the same setting: under `COc1ccc2c(=O)ccoc2c1` stands -1.53% (inactive); under `CC1(C)C(=O)C2OC2C2(C)C1CC(=O)C1(C)C2CCC2(C)C(c3ccoc3)OC(=O)C3OC321` (stereo not given), 2.22% (inactive).
In the case of `COc1ccc2c(=O)cc(-c3ccccc3OC)oc2c1`, the inhibition in assay [1] was 3.35% (inactive).
On the same count and under the same terms, under `CC[C@@H](/C=C/[C@@H](C)[C@H]1CC[C@H]2[C@@H]3CC=C4C[C@@H](O)CC[C@]4(C)[C@H]3CC[C@]12C)C(C)C` stands 15.3% (inactive).
Still for that read-out and setting: under `CC(C)[C@H](NC(=O)[C@H](Cc1ccc(O)cc1)NC(=O)[C@@H](NC(=O)C(F)(F)F)C(C)C)C(=O)O` (Tfa-Val-Tyr-Val-OH) stands -6.07% (inactive); under `CC(=O)C1CCC2C3CC=C4CC(O)CCC4(C)C3CCC12C` (stereo not given), -15.3% (inactive); under `CC1(C)Oc2ccc3ccc(=O)oc3c2C[C@H]1O`, 1.49% (inactive).
Regarding `CC1CCC(C(C)C)C(O)C1` (stereo not given), the inhibition in assay [1] was -10.6% (inactive).
As to `COC1=CC(=O)C(O)=C/C1=C/C=C/c1ccccc1`, the inhibition in assay [1] is 4.47% (inactive).
`COC(=O)c1c(Cl)c(Cl)c(C(=O)OC)c(Cl)c1Cl`: in assay [1], the inhibition was -11.1% (inactive).
The same measure, in the same setting: under `COc1ccc(-c2c(OC)c3c(OC)c4c(cc3oc2=O)OC(C)(C)C=C4)cc1` stands 5.26% (inactive).
The same measure, in the same setting: under `C=CC(C)(CCC1C(=C)CC(OC(C)=O)C2C(C)(C)CCCC12C)OC(C)=O` (stereo not given) stands 11.4% (inactive); under `COC(=O)c1cc(OC)c(=O)c2c(OC)c(OC)ccc2c1`, 7.65% (inactive); under `C1CCN2CC3CC(CN4CCCCC34)C2C1` (stereo not given), 12.3% (inactive).
Same read-out and setting: under `Cc1cc(=O)c2c(O)c3c(cc2o1)OCC(C)CC3` (stereo not given) stands 4.57% (inactive); under `CC(=O)Oc1ccc2c(c1C(C)C)CCC1C(C)(C)CCCC21C` (stereo not given), 2.45% (inactive).
With `CC(=O)O[C@@H]1CC2C(C)(C)[C@H](O)C[C@H](O)[C@]2(C)C2CC[C@@]3(C)C(=CC(=O)O[C@H]3c3ccoc3)[C@@]21C` (stereo not given in full), the inhibition in assay [1] was 13.2% (inactive).
On the same count and under the same terms, under `Oc1cc(O)c2c(c1)O[C@H](c1cc(O)c(O)c(O)c1)[C@H](O)[C@H]2c1c(O)cc(O)c2c1O[C@H](c1cc(O)c(O)c(O)c1)[C@H](O)[C@H]2c1c(O)cc(O)c2c1O[C@H](c1cc(O)c(O)c(O)c1)[C@H](O)C2` stands 11.5% (inactive); under `CC(=O)NC(Cc1c[nH]c2ccccc12)C(N)=O` (stereo not given), -11.6% (inactive); under `CC(C)c1c(O)ccc2c1CCC1C(C)(CO)CCCC21C` (stereo not given), -0.0186% (inactive).
For `NC[C@@H]1OC(O[C@@H]2[C@@H](O)[C@H](O[C@H]3[C@@H](O)[C@H](N)C[C@H](N)[C@H]3O[C@H]3O[C@H](CN)[C@H](O)[C@H](O)[C@H]3N)O[C@@H]2CO)[C@H](N)[C@@H](O)[C@H]1O` (stereo not given in full), the inhibition in assay [1] is -6.73% (inactive).
Turning to `CC(=O)OC1CC2C(C)(C)C(=O)C=CC2(C)C2CCC3(C)C(c4ccoc4)OC(=O)C4OC43C12C` (stereo not given), the inhibition in assay [1] is -18.7% (inactive).
For the molecule `CC12CCC3c4ccc(OC(=O)c5ccccc5)cc4CCC3C1CCC2=O` (stereo not given), the inhibition in assay [1] was -9.5% (inactive).
Still for that read-out and setting: under `COc1ccc2c(c1)CC[C@@H]1[C@@H]2CC[C@]2(C)[C@@H](O)[C@H](O)C[C@@H]12` stands 5.45% (inactive); under `OC[C@H]1O[C@@H](O[C@H]2[C@H](O)[C@@H](O)[C@H](O)O[C@@H]2CO)[C@H](O)[C@@H](O)[C@@H]1O`, -3.99% (inactive).
In the case of `COc1ccc2c(c1)[C@@]1(C)CCC(=O)C[C@@H]1CC2`, the inhibition in assay [1] is 3.57% (inactive).
`CC(=O)OC1CCC2(C)C(CC(OC(C)=O)C3(C)C2CCC2(C)C(c4ccoc4)OC(=O)C4OC423)C1(C)C` (stereo not given): the inhibition in assay [1] was -7.87% (inactive).
Turning to `CC(=O)OC1CCC2(C)C(CCC3(C)C2CC=C2C4CC(C)(C)CCC4(C)CCC23C)C1(C)C` (stereo not given), in assay [1], the inhibition is 3.75% (inactive).
Same read-out and setting: under `C/C=C(/C)C(=O)O[C@H]1Cc2c(ccc3ccc(=O)oc23)OC1(C)C` stands 9.34% (inactive); under `COc1ccc(-c2coc3cc(O)c(OC)cc3c2=O)cc1`, 10.5% (inactive).
The same measure, in the same setting: under `Oc1ccc2c(c1)OC[C@]1(O)Cc3cc(O)c(O)cc3C21` (stereo not given in full) stands 9.03% (inactive).
Still for that read-out and setting: under `COc1c(C(C)C)oc2cc3oc(=O)ccc3cc12` stands 2.98% (inactive).
As for `CS(C)(=O)=O`, in assay [1], the inhibition was 0.728% (inactive).
Take `CC1(C)CC2C1CC[C@]1(CBr)CCC3C(CC(=O)O)C(=O)O[C@@]32C1` (stereo not given in full): the inhibition in assay [1] is 14.7% (inactive).
The same measure, in the same setting: under `CC(C)CC(NC(=O)C1CCCN1C(=O)C(N)C(C)C)C(=O)O` (stereo not given) stands 14% (inactive).

A word on the inhibition: it is the change of the read-out against control, counted positive when it falls.
